The record followed here is PubChem BioAssay.

Structures are written as SMILES. For part of these data: Entries with a potency or affinity are not part of this list. The source made the active and inactive calls.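 Rule for the calls, unless noted: active = fitted half-maximal concentration within the tested dose range, moderate curve steepness, a statistically real signal drop, and little compound fluorescence or tag-binding interference; inactive = the rest.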

The target of experiment [1] is Cell division control protein 42 homolog (Homo sapiens) (UniProt P60953). Description: activated mutant Cdc42 GTP-binding inhibitors, dose response, biochemical, multiplex bead flow cytometry, Bodipy-FL-GTP (AID 1333).
Sequence of Cell division control protein 42 homolog (Homo sapiens) (P60953 whole entry, looked up): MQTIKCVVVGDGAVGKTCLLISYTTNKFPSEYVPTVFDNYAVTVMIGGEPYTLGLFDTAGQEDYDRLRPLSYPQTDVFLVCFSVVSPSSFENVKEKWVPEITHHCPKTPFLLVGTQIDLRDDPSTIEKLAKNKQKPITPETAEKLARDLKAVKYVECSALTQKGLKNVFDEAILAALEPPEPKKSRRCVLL
Experiment [2] has the same target. Description: wildtype Cdc42 GTP-binding inhibitors, dose response, biochemical, multiplex bead flow cytometry, Bodipy-FL-GTP (AID 1334;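 active = fitted half-maximal concentration within the tested range, moderate curve steepness, significant signal drop, and little compound fluorescence or bead-linkage interference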). Conditions: bead-based flow cytometry, Bodipy-FL-GTP binding to GST-Cdc42; at 100 µM (top of the series) unless noted.
Experiment [3] addresses GTPase HRas (Homo sapiens) (UniProt P01112). The experiment can be described thus: inhibitors of GTP binding to wildtype Ras, dose response, biochemical, multiplex bead flow cytometry (AID 1335;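 active = fitted half-maximal concentration within 10 nM to 100 µM, steepness 0.5 to 2, significant signal drop, low assay interference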). Conditions: bead-based flow cytometry, Bodipy-GTP binding to GST-Ras; at 100 µM (top of the series) unless noted.
In experiment [4] the test system is Ras-related protein Rab-7a (dog), GTP binding. The experiment can be described thus: Rab7 GTP binding inhibitors, potency, dose response, biochemical, wildtype, multiplex bead flow cytometry (AID 1336; call rule not given here).
Experiment [5] deals with Ras-related C3 botulinum toxin substrate 1 (Homo sapiens) (UniProt P63000). Description: wildtype Rac1 GTP binding inhibitors, dose response, biochemical, multiplex bead flow cytometry (AID 1340;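 active = dose curve with midpoint inside tested range, moderate steepness, plateau gap beyond fit error, low compound glow and bead-link interference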). Conditions: GST-Rac1 beads, Bodipy-FL-GTP binding; at 100 µM (top of the series) unless noted.
Experiment [6] concerns the target GTPase HRas (Homo sapiens) (UniProt P01112). The experiment can be described thus: activated Ras mutant GTP binding inhibitors, dose response, biochemical, multiplex bead flow cytometry (AID 1341;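 active = dose-response curve with midpoint inside the tested range, moderate steepness, significant amplitude and little compound fluorescence or bead-attachment interference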;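 note: GST-tagged constitutively activated Ras mutant immobilized on beads and multiplexed with other GTPases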).

Sequence of GTPase HRas (Homo sapiens) (P01112 whole entry, looked up): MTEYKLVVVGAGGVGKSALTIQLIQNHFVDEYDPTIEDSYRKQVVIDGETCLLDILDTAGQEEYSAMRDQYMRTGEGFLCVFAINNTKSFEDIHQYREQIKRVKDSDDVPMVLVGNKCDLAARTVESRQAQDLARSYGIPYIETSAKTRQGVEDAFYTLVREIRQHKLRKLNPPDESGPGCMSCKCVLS

`O=C(Nc1ccccc1C(=O)N1CCOCC1)C1CCC(=O)N1C1CCCC1` (stereo not given): the call in experiment [1], in experiment [4] and in experiment [6] was inactive. Moreover, the fluorescence, percent of control (lower = inhibition) in experiment [2] stood at 51.3%. The molecule further gave a GTP binding, percent of control in experiment [3] of 62.7%. Moreover, the GTP binding signal, raw median fluorescence (lower = inhibition) (MCF (arbitrary fluorescence units)) in experiment [5] stood at 210.

As to `O=C(O)c1ccc2c3c(cccc13)C(=O)N(OS(=O)(=O)c1ccccc1)C2=O`, the molecule was classed as inactive in experiment [1], in experiment [4] and in experiment [6]. Also, the fluorescence, percent of control (lower = inhibition) in experiment [2] is 33.5%. Besides, in experiment [3], the GTP binding, percent of control came out at 78.2%. In experiment [5], this molecule returned a GTP binding signal, raw median fluorescence (lower = inhibition) (MCF (arbitrary fluorescence units)) of 191.

As to `O=C(/C=C/c1c(Cl)nc2ccccn12)N1CCCCC1`, the molecule was called inactive in experiment [1], in experiment [4] and in experiment [6]. The fluorescence, percent of control (lower = inhibition) in experiment [2] is 33.3%. This molecule also gave a GTP binding, percent of control in experiment [3] of 80.9%. For the same molecule, in experiment [5], the GTP binding signal, raw median fluorescence (lower = inhibition) (MCF (arbitrary fluorescence units)) amounted to 245.

Turning to `CCC(Oc1ccc2ccccc2c1)C(=O)O` (stereo not given), the result in experiment [1], in experiment [4] and in experiment [6] was inactive. Also, the fluorescence, percent of control (lower = inhibition) in experiment [2] is 123%. Also, in experiment [3], the GTP binding, percent of control stood at 156%. Besides, in experiment [5], the GTP binding signal, raw median fluorescence (lower = inhibition) (MCF (arbitrary fluorescence units)) was determined as 190.

As to `Cc1nc2c(ccc3nc(NC(=O)c4ccc(S(=O)(=O)N(C)C)cc4)sc32)s1`, the molecule was called inactive in experiment [1], in experiment [4] and in experiment [6]. Further, the fluorescence, percent of control (lower = inhibition) in experiment [2] worked out at 79.8%. Moreover, the GTP binding, percent of control in experiment [3] was determined as 151%. The molecule further showed a GTP binding signal, raw median fluorescence (lower = inhibition) (MCF (arbitrary fluorescence units)) in experiment [5] of 159.

Consider `Cc1ccccc1CNCc1ccc(C(=O)O)s1`, for which the molecule was called inactive in experiment [1], in experiment [4] and in experiment [6]. Moreover, in experiment [2], the fluorescence, percent of control (lower = inhibition) came out at 61.7%. Further, the GTP binding, percent of control in experiment [3] was determined as 87%. In addition, the GTP binding signal, raw median fluorescence (lower = inhibition) (MCF (arbitrary fluorescence units)) in experiment [5] amounted to 32.5.

As for `COc1ccc(-c2cc(-c3ccc(O)cc3)nc(N)c2C#N)cc1OC`, the molecule was classed as inactive in experiment [1], in experiment [4] and in experiment [6]. The fluorescence, percent of control (lower = inhibition) in experiment [2] came to 32.2%. This molecule also yielded a GTP binding, percent of control in experiment [3] of 77.1%. Also, the GTP binding signal, raw median fluorescence (lower = inhibition) (MCF (arbitrary fluorescence units)) in experiment [5] is 184.

As for `CCOC(=O)c1cc2c(N)c(C(=O)c3ccc(Br)cc3)sc2[nH]c1=O`, the molecule was classed as inactive in experiment [1], in experiment [4] and in experiment [6]. Further, the fluorescence, percent of control (lower = inhibition) in experiment [2] was 29%. This molecule also came in with a GTP binding, percent of control in experiment [3] of 69.1%. For the same molecule, in experiment [5], the GTP binding signal, raw median fluorescence (lower = inhibition) (MCF (arbitrary fluorescence units)) was found to be 145.

For `O=C(COC(=O)C1(c2ccccc2F)CCCC1)Nc1ncc(C(F)(F)F)cc1Cl`, the molecule was classed as inactive in experiment [1], in experiment [4] and in experiment [6]. Moreover, the fluorescence, percent of control (lower = inhibition) in experiment [2] turned out to be 47.6%. In experiment [3], this molecule displayed a GTP binding, percent of control of 60.4%. The GTP binding signal, raw median fluorescence (lower = inhibition) (MCF (arbitrary fluorescence units)) in experiment [5] amounted to 194.

`COc1ccc(C2=Nn3c(nnc3-c3ccccc3)SC2)cc1OC`: the result in experiment [1], in experiment [4] and in experiment [6] was inactive. Further, in experiment [2], the fluorescence, percent of control (lower = inhibition) worked out at 37.5%. Also, the GTP binding, percent of control in experiment [3] was 86%. Further, the GTP binding signal, raw median fluorescence (lower = inhibition) (MCF (arbitrary fluorescence units)) in experiment [5] was found to be 214.

Take `COc1ccc(-n2cc(-c3ccccc3)c3c(=O)[nH]cnc32)cc1`: the molecule was classed as inactive in experiment [1], in experiment [4] and in experiment [6]. Also, in experiment [2], the fluorescence, percent of control (lower = inhibition) came out at 39.1%. Further, the GTP binding, percent of control in experiment [3] was 84.4%. The same molecule returned a GTP binding signal, raw median fluorescence (lower = inhibition) (MCF (arbitrary fluorescence units)) in experiment [5] of 327.

For the molecule `COc1ccc(N/C=C/c2nc(SC)nnc2C)cc1`, the molecule was classed as inactive in experiment [1], in experiment [4] and in experiment [6]. For the same molecule, the fluorescence, percent of control (lower = inhibition) in experiment [2] worked out at 31.3%. The GTP binding, percent of control in experiment [3] was determined as 72.4%. Moreover, the GTP binding signal, raw median fluorescence (lower = inhibition) (MCF (arbitrary fluorescence units)) in experiment [5] came out at 183.

Turning to `CCOc1ccc(-n2c(SCC(=O)NC(C)CC)nc3n[nH]c(C)c3c2=N)cc1` (stereo not given), the molecule was called inactive in experiment [1], in experiment [4] and in experiment [6]. Further, in experiment [2], the fluorescence, percent of control (lower = inhibition) worked out at 38.4%. The same molecule returned a GTP binding, percent of control in experiment [3] of 48.1%. Moreover, the GTP binding signal, raw median fluorescence (lower = inhibition) (MCF (arbitrary fluorescence units)) in experiment [5] is 0.

For `COc1ccc(CCNc2nc(=S)[nH]c3cc(OC)c(OC)cc23)cc1OC`, the molecule was called inactive in experiment [1], in experiment [4] and in experiment [6]. In addition, the fluorescence, percent of control (lower = inhibition) in experiment [2] came to 25.9%. The molecule also came in with a GTP binding, percent of control in experiment [3] of 57.9%. Also, the GTP binding signal, raw median fluorescence (lower = inhibition) (MCF (arbitrary fluorescence units)) in experiment [5] turned out to be 111.

Regarding `CCC(C)N1C(=O)/C(=C/c2c(NCCCOC(C)C)nc3c(C)cccn3c2=O)SC1=S` (stereo not given), the result in experiment [1], in experiment [4] and in experiment [6] was inactive. In experiment [2], the fluorescence, percent of control (lower = inhibition) was determined as 130%. In experiment [3], this molecule gave a GTP binding, percent of control of 136%. This molecule also returned a GTP binding signal, raw median fluorescence (lower = inhibition) (MCF (arbitrary fluorescence units)) in experiment [5] of 244.
